Laboratory results from PubChem BioAssay (NCI).
The panel holds about 83,000 compounds, 20% with a hit somewhere; the sample as a whole holds those more often.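 For each line, cells grew in 96-well plates with the test compound present at a single concentration for 48 hours.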 Active and inactive are the calls of the source. The calls were made as follows: active = growth percent below 10; inactive = the rest.

These compounds were tested on NCI-H322M lung (assay: NCI-60 one-dose screen, 48 h (100 = growth as untreated, 0 = no growth, -100 = all killed)). Conditions: 10 µM.

Row | SMILES | growth
1 | CNC(=O)c1cccc(N2CCc3c2ccc(NC(=O)Nc2ccc(N4CCN(C)CC4)c(C(F)(F)F)c2)c3F)c1 | -92% (active)
2 | CC(=O)Nc1ccc(-n2cnc3cc(-c4ccc(O)cc4)ccc32)cc1C | 74.9% (inactive)
3 | CN(C)c1nc(NCCNS(=O)(=O)c2ccc(C(=O)/C=C/c3ccccc3)cc2)nc(Nc2ccc(F)cc2)n1 | 44.1% (inactive)
4 | O=C1CCC(N2Cc3c(C#CCCCNC(=O)c4ccc(NC(=O)[C@@H]5NC6(CCCCC6)[C@@]6(C(=O)Nc7cc(Cl)ccc76)[C@H]5c5cccc(Cl)c5F)cc4)cccc3C2=O)C(=O)N1 (stereo partly drawn) | 77.5% (inactive)
5 | COc1cc(C2CC(c3ccccc3)=Nc3c(N)nc(N)nc3N2)ccc1Oc1nc(Nc2ccc(F)cc2)nc(N(C)C)n1 (stereo not drawn) | 71.7% (inactive)
6 | CCOC(=O)C1=C(N)N(c2ccc(Cl)cc2)C2=C(C(=O)CC(C)(C)C2)C1c1ccc(N2CCOCC2)cc1 (stereo not drawn) | 95.4% (inactive)
7 | O=C(c1ccc(Cl)cc1)C1[C@H](c2ccccc2Br)[C@@H](c2ccccc2)NC12C(=O)Nc1ccc(Cl)cc12 (stereo partly drawn) | 44.7% (inactive)
8 | Nc1nc(Nc2ccc(Cl)cc2)nn1Cc1cccc(Br)c1 | 44.7% (inactive)
9 | O=S(=O)(Nc1ncccn1)c1ccc(-n2c(-c3ccccc3)nc(-c3ccccc3)c2-c2ccccc2)cc1 | 96.4% (inactive)
10 | CN1CCc2c(sc3ncnc(N/N=C/c4cn(-c5ccccc5)nc4-c4ccc(Cl)cc4)c23)C1 | 28.7% (inactive)
11 | Nc1nnc(-c2c[nH]c3ncccc23)c(-c2c[nH]c3ccc(Br)cc23)n1 | 60.5% (inactive)
12 | Cc1cc(=O)oc2cc(OCCCCOc3ccc(/C=C/C(=O)Nc4ccccc4[N+](=O)[O-])cc3)ccc12 | 99.6% (inactive)
13 | COc1ccc(-c2nc(S(=O)(=O)c3ccc(C)cc3)c(S(C)(=O)=O)o2)cc1 | 89.6% (inactive)
14 | CN1CCN(Cc2ccc(C(=O)Nc3cccc(Nc4ccc5c(O)cccc5n4)c3)cc2C(F)(F)F)CC1 | -18.6% (active)
15 | O=C1NC(=NC23CC4CC(CC(C4)C2)C3)N/C1=C\c1ccc2ncccc2n1 | -10.2% (active)
16 | COc1csc(/C=N/NC(=O)c2[nH]c3ccc(Br)cc3c2-c2ccccc2)c1 | 34.7% (inactive)
17 | O=C(Cn1nc(-c2ccccc2)ccc1=O)NNC(=S)NC1CCCCC1 | 99.6% (inactive)
18 | NS(=O)(=O)c1ccc(NC(=O)CSc2ccc(-c3ccccc3)nn2)c(Br)c1 | 64.3% (inactive)
19 | O=c1c2ccccc2nc(COc2ccccc2)n1/N=C/c1ccc(F)cc1 | 96.6% (inactive)

Row | SMILES | growth
20 | O=C(Nc1ccc(Cl)c([N+](=O)[O-])c1)Nc1ccc(Cl)c([N+](=O)[O-])c1 | 27.7% (inactive)
21 | O=C(Nc1ccc(OCc2ccccc2)cc1)Nc1ccc(Cl)c(C(F)(F)F)c1 | 7% (active)
22 | COc1ccc2nc(Cl)c(-c3cc(-c4ccccc4)nc(N)n3)cc2c1 | 60.7% (inactive)
23 | CN1CCN(c2ccc(Nc3nc(NCCCNC(=O)c4ccccc4)c4sccc4n3)cc2)CC1 | 84.2% (inactive)
24 | O=C1Nc2ccc(F)cc2/C1=C/c1cccc(OCc2ccccc2)c1 | 47.6% (inactive)
25 | Cc1noc2c(Cc3ccc([N+](=O)[O-])cc3)nn(CC(=O)N/N=C/c3ccc(Cl)cc3)c(=O)c12 | 62.5% (inactive)
26 | O=c1[nH]c2ccc(Cl)cc2cc1CSc1ccc(Nc2nccc(-c3ccc(Cl)cc3)n2)cc1 | 90.8% (inactive)
27 | O=S(=O)(Nc1ncccn1)c1ccc(-n2c(-c3ccc(Br)cc3)nc(-c3ccccc3)c2-c2ccccc2)cc1 | 64.1% (inactive)
28 | Cc1ccc(C(=O)NNC(=O)CSc2nc3ccccc3c(=O)[nH]2)cc1 | 99.2% (inactive)
29 | CCCn1c(O)c(N=Nc2nc(-c3cc4ccccc4oc3=O)cs2)c2cc(Br)ccc21 | 102% (inactive)
30 | CN1CCN(c2ccc(Nc3nc(NCCNC(=O)c4ccc(C(F)(F)F)cc4)c4sccc4n3)cc2)CC1 | 28.3% (inactive)
31 | CN1CCN(c2ccc(C(=O)/C=C/c3cc(C(F)(F)F)ccc3Cl)cc2)CC1 | -94.8% (active)
32 | CCOc1ccc(/C=N/NC(=O)Cn2nc(Cc3ccccc3)c3onc(C)c3c2=O)cc1 | 50.5% (inactive)
33 | O=C(NO)c1ccc(-c2nc3ccc4[nH]ncc4c3c3c2CCCC3)cc1 | -1.64% (active)
34 | COc1ccc(-c2ccc(/C=N/NC(=O)c3[nH]c4ccc(Br)cc4c3-c3ccccc3)o2)cc1 | 70.4% (inactive)
35 | CCOC(=O)C1=C(N)N(c2ccc(C)cc2)C2=C(C(=O)CC(C)(C)C2)C1c1ccccc1OC (stereo not drawn) | 93.4% (inactive)
36 | N#C/C(=C\c1ccc(N(c2ccccc2)c2ccccc2)cc1)C(N)=O | 92.9% (inactive)
37 | NC1=NC(c2ccccc2Cl)N=C(Nc2nn[nH]n2)N1 (stereo not drawn) | 111% (inactive)
38 | O=C(N/N=C/c1ccc(-c2cccc([N+](=O)[O-])c2)o1)c1[nH]c2ccc(Br)cc2c1-c1ccccc1 | 54% (inactive)
